# According to PubChem BioAssay (EPA / NIEHS):
# Results filed as inconclusive are left out. Calls of active or inactive are those of the source. The calls were made as follows: active = hit-call score of the fitted dose curve at least 0.9, where 1 is the maximum; inconclusive = response in the unintended direction; inactive = score below 0.9.
# How the values were obtained:
# [1] = target: Cytochrome P450 3A4 (Homo sapiens) (UniProt P08684); test: NVS_ADME_hCYP3A4: NovaScreen (NVS) CYP450-related Enzyme Activity (ADME) Assay for human CYP3A4 (AID 2283110)
# Procedure, shortened: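 Compounds screened in duplicate at 10 uM, with follow-up concentration-response for actives, against insect-cell-expressed recombinant enzyme. Activity read by fluorescence 0.33 h after dosing; loss of signal versus acetonitrile control indicates inhibition.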
# [2] = target: rat CYP2A2, Cyp2a2 (gene 24895) (UniProt P15149); test: NVS_ADME_rCYP2A2: NovaScreen (NVS) CYP450-related Enzyme Activity (ADME) Assay for rat CYP2A2 (AID 2283116)
# Procedure, shortened: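 Compounds first tested in duplicate at 10 uM, then in singleton concentration series up to 20 uM when over threshold. Activity of the recombinant enzyme read by fluorescence at 0.2 h, normalised to acetonitrile vehicle.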
# [3] = target: human Acid Phosphatase 1 (ACP1), ACP1 (gene 52) (UniProt P24666); test: NVS_ENZ_hACP1: NovaScreen (NVS) Enzymatic Assay for human Acid Phosphatase 1 (ACP1) (AID 2283136)
# Procedure, shortened: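 Cell-free fluorescence read-out of phosphatase activity, substrate and product separated by mobility shift, taken 1.5 h after compound addition; protein produced in Sf9. Single 25 uM duplicate screen, followed by concentration series for actives, scored as signal loss relative to DMSO.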
# [4] = target: human Caspase 5 (CASP5), CASP5 (gene 838) (UniProt P51878); test: NVS_ENZ_hCASP5: NovaScreen (NVS) Enzymatic Assay for human Caspase 5 (CASP5) (AID 2283137)
# Procedure, shortened: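 Loss of fluorescent signal versus DMSO scored for E. coli-derived human CASP5 cleaving a fluorescent substrate, 2 h post-dosing; compounds first tested at 25 uM in duplicate, hits rerun in concentration series with 50 uM top concentration.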
# [5] = target: human AKT serine/threonine Kinase 2 (AKT2), AKT2 (gene 208) (UniProt P31751); test: NVS_ENZ_hAKT2: NovaScreen (NVS) Enzymatic Assay for human AKT serine/threonine Kinase 2 (AKT2) (AID 2283141)
# Procedure, shortened: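 Cell-free fluorescence/electrophoretic mobility shift readout of recombinant human AKT2 activity, 1 h after chemical dosing. Duplicate primary screen at 25 uM, then singleton concentration-response up to 50 uM; loss of signal versus DMSO baseline.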
# CDK2 (gene 1017) = CDK2 (gene 1017) (UniProt P24941); test: NVS_ENZ_hCDK2: NovaScreen (NVS) Enzymatic Assay for human Cyclin-Cependent Kinase 2 (CDK2) (AID 2283144)
# Procedure, shortened: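 Compounds screened in duplicate at 25 uM, then in singleton concentration-response to a maximum of 50 uM, against recombinant CDK2; kinase activity read 1 hr after dosing by fluorescence with mobility-shift separation of substrate and product.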
# [6] = target: human Casein Kinase 1-delta (CK1D), CSNK1D (gene 1453) (UniProt P48730); test: NVS_ENZ_hCK1D: NovaScreen (NVS) Enzymatic Assay for human Casein Kinase 1-delta (CK1D) (AID 2283148)
# Procedure, shortened: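 Recombinant human CK1-delta, cell-free; fluorescent substrate with electrophoretic mobility-shift separation of product, read 1 h after dosing. Single 25 uM duplicate screen, then concentration-response up to 50 uM; loss of signal vs DMSO.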
# human Caspase 5 (CASP5), CASP5 (gene 838), sequence (P51878 whole entry, looked up): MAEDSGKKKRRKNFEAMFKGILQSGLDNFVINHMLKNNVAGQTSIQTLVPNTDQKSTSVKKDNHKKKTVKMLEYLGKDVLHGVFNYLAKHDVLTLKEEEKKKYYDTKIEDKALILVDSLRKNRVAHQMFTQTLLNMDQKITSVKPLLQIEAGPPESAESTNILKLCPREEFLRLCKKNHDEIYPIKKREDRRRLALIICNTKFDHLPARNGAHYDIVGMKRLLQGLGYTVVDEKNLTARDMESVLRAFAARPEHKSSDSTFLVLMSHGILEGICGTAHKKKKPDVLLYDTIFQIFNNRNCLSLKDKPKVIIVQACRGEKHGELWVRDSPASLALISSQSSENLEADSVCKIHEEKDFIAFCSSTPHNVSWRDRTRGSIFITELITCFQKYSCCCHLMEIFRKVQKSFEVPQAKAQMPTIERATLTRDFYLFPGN
# human Casein Kinase 1-delta (CK1D), CSNK1D (gene 1453), sequence (P48730 whole entry, looked up): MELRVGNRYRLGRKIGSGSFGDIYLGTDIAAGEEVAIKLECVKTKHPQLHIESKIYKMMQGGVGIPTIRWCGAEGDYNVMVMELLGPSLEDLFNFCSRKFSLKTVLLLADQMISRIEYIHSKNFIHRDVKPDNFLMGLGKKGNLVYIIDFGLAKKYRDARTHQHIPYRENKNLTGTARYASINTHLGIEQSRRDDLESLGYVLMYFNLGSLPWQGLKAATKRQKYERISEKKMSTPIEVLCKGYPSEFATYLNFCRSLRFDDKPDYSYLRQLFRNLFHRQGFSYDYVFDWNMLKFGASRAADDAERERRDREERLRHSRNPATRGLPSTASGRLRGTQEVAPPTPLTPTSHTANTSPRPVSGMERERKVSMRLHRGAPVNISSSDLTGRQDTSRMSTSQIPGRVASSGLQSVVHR
# Cytochrome P450 3A4 (Homo sapiens), sequence (P08684 whole entry, looked up): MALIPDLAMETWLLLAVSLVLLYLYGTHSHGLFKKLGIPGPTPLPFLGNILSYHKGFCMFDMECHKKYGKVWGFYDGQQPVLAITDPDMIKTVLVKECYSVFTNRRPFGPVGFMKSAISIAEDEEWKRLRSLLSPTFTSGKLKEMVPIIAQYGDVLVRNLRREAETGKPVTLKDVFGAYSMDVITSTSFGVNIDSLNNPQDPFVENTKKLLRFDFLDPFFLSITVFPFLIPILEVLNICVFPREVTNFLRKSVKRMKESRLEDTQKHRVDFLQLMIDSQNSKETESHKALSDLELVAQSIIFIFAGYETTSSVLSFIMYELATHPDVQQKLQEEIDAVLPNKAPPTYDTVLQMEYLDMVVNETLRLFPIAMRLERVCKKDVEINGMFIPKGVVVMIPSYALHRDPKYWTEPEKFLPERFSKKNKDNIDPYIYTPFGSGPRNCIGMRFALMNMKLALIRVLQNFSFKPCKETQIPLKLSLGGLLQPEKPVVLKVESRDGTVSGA
# human Acid Phosphatase 1 (ACP1), ACP1 (gene 52), sequence (P24666 whole entry, looked up): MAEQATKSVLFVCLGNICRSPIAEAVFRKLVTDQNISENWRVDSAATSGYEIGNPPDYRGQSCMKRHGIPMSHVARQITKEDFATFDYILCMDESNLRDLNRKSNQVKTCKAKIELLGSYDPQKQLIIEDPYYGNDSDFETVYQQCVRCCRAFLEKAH
# human AKT serine/threonine Kinase 2 (AKT2), AKT2 (gene 208), sequence (P31751 whole entry, looked up): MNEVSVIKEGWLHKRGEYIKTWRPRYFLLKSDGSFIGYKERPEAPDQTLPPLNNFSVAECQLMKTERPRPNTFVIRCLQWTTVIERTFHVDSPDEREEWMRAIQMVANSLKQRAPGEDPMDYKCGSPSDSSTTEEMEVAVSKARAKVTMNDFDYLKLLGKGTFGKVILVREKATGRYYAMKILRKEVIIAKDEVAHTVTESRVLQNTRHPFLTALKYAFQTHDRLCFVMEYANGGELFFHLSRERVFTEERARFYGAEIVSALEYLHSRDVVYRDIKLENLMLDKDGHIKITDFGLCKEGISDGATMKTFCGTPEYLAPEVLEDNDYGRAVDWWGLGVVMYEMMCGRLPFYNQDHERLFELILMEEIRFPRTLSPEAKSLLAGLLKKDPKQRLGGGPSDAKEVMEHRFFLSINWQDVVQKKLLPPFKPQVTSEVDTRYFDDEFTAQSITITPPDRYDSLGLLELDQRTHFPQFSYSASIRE
# rat CYP2A2, Cyp2a2 (gene 24895), sequence (P15149 whole entry, looked up): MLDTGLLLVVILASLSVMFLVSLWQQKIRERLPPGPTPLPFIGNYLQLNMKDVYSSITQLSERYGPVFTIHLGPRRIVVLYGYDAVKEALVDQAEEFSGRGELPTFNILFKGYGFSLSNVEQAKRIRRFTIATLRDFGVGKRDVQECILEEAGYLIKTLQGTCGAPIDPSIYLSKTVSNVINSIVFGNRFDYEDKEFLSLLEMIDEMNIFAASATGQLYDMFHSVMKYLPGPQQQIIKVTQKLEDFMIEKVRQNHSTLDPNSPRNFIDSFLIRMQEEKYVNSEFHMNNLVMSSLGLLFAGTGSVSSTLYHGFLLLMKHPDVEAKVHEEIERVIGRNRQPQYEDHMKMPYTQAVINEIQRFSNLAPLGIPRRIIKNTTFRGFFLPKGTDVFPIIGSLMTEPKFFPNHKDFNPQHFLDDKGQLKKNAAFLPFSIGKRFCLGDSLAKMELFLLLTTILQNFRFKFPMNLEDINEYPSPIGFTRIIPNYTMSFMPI
smiles,measurement,setting,value
CC(C)C=O,AC50,[1],5 µM (active)
CCCCC(CC)C(=O)OCCOCCOCCOCCOC(=O)C(CC)CCCC (configuration not stated),outcome,[1],inactive
NC(=NCCCCCCN=C(N)/N=C(\N)Nc1ccc(Cl)cc1)/N=C(\N)Nc1ccc(Cl)cc1,AC50,[2],2.84 µM (active)
CCCCCCCCCCCCOS(=O)(=O)O,outcome,[3],inactive
same,AC50,[4],25 µM (active)
same,AC50,[5],32.9 µM (active)
same,outcome,CDK2 (gene 1017),inactive
same,outcome,[6],inactive
CCCCC(CC)C(=O)O (configuration not stated),outcome,[3],inactive
Cc1[nH]nc2c1N=C(c1ccccc1Cl)c1cc([N+](=O)[O-])ccc1N2,outcome,[4],inactive
same,AC50,CDK2 (gene 1017),0.0067 µM (active)
CS(=O)(=O)c1ccc([C@@H](CC2CCCC2)C(=O)Nc2cnccn2)cc1Cl,outcome,[6],inactive
